{
  "source": "PubChem BioAssay AID743088",
  "about": "(The Scripps Research Institute Molecular Screening Center, 2013)",
  "system": "Imidazoline I2 Central",
  "experiment": "off-target binding across receptor panel, profiling panel, selectivity assay for AVPR1a antagonist project, biochemical, Panlabs HitProfilingScreen (AID 743088)",
  "details": "Panlabs radioligand binding panel, 30 targets, at 10 µM, hits give high values",
  "note": "Unmarked numbers belong to inactive results.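 How the source made its calls: active means binding inhibited by at least 50%, or stimulated by at least 50%, shown as inhibition of -50% or lower; inactive means the rest.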",
  "data": [
    {"smiles": "O=C(C1CCN(c2ccc(Cl)cn2)CC1)N(CC1CC1)c1ccc(Cl)cc1", "values": [
      {"measurement": "inhibition of binding", "value": 27, "unit": "%"}
    ]}
  ]
}
